Assay outcomes: PubChem BioAssay, National Center for Advancing Translational Sciences (NCATS)
A selection: hits, their analogues and other compounds. The true share with any hit is near 11%.
PNC inhibitor: High Content Assay for Compounds that inhibit the Assembly of the Perinucleolar Compartment | PC3M PTB-GFP, PNC prevalence imaging, 16 h; active compounds read low | activity change (PNC), negative = inhibition, % at 10 µM | hit rate 3.1% among 140,000;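 active = readout at or below -70, meaning at least 70% loss of cells showing the perinucleolar compartment, a nuclear body marking cancer cells; inconclusive = readout between -30 and a set limit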;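 also: plate controls were DMSO wells for no effect and camptothecin positive control wells for full effect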
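PC3M cells stably expressing PTB-GFP, 750–1000 cells/well, treated 16 h at 37 °C with compound (23 nl of library stock), in duplicate. After paraformaldehyde fixation and Hoechst stain, imaged at 20x; PNC prevalence scored by image analysis.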
ALDH1A1 inh: qHTS Assay for Inhibitors of Aldehyde Dehydrogenase 1 (ALDH1A1). hit rate 7.3% among 220,000. Aldehyde dehydrogenase 1A1 (Homo sapiens), P00352. Potency, µM (series often up to 75.3 µM), for inactives: at the highest dose activity, negative = inhibition, hits mostly inhibitors. Purified ALDH1A1, NADH fluorescence, propionaldehyde substrate;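 also: potency is read from the fitted curve at half-maximal effect; plate controls were no enzyme wells and a reference inhibitor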
HPGD inh: qHTS Assay for Inhibitors of HPGD (15-Hydroxyprostaglandin Dehydrogenase). 15-hydroxyprostaglandin dehydrogenase [NAD(+)] (Homo sapiens), P15428. purified HPGD, NADH fluorescence kinetic, PGE2 substrate. AID 894, 2007. Potency, µM, for inactives: top-dose activity change, negative = inhibition, usual class: inhibitors. hit rate 4.3% among 150,000; also: potency is read from the fitted curve at half-maximal effect
Target sequence (P15428 whole entry, looked up): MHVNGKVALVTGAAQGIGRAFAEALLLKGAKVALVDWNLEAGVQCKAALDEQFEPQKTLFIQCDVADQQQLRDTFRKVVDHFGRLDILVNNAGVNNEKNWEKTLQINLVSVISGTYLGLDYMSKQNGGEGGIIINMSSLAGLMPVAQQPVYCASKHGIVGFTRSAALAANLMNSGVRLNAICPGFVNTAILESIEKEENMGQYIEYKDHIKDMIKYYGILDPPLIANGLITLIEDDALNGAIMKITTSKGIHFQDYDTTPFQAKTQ
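20 nM HPGD preincubated 15 min at room temperature with compound in 50 mM Tris-HCl pH 8, 0.01% Tween 20. Started with 1 mM NAD+ and 30 uM prostaglandin E2; NADH fluorescence (360/450 nm) read 5 times over 30-s intervals, last minus first.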
Starred values were filed as active, the others as inactive; ? = inconclusive; · = no result shown; [ ] = another dose, or the depositor's remark. Unless noted, calls follow the shape of the dose curve; as a rule, active = well fitted inhibition curve with a large enough effect (not every such curve was filed as active); inconclusive = small, poorly fitted or top-dose-only effect, or another doubt; inactive = no such curve, though single readings can be large or run the other way. Unless noted, % is scaled to controls: 0 for no effect and ±100 for the full control effect.

SMILES	PNC inhibitor	ALDH1A1 inh	HPGD inh
O=C(c1ccc(=O)oc1)N1CCCc2ccccc21	-11.0	10µM*	?
COc1ccc2sc(N3C(=O)C4CC=C(C)CC4C3=O)nc2c1 (centres undefined)	?	12.6µM*	-13.0%
O=c1c2c3c(sc2nc2n1CCC2)CCC3	?	-3.9%	-12.3%
O=C(O)C1OC(Oc2cc3oc(-c4ccccc4)cc(=O)c3c(O)c2O)C(O)C(O)C1O (centres undefined)	?	?	4.47µM*
CCn1c(CNC(=O)COc2ccc(C(C)C)cc2)nnc1SCC(=O)Nc1ccc(F)cc1	12.4	28.2µM*	-11.9%
CC[C@@H](c1ccc2cc(O)ccc2c1)C(C)(C)C(=O)O	·	-6.3%[13.5 µM]	-6.3%
COc1ccccc1CN1CCN(Cc2nc(Cc3ccccc3)no2)CC1	·	-2.0%	·
CCCCn1c(N)c(NCC(C)C)c(=O)[nH]c1=O	?	-14.1%	-15.8%
CC(=O)Nc1ccc(NC(=O)CN2CCN(c3cccc(C(F)(F)F)c3)CC2)cc1	?	-6.6%	-5.6%
CC(=O)Nc1ccc(C(=O)CSc2nc3ccccc3n2CC(=O)N2CCCC2)cc1	36.3	25.1µM*	?
Cc1nc(C(F)(F)F)ccc1C(=O)Nc1ccccc1F	·	-5.3%	·
COC(=O)CCCC(=O)N1CCCC(C(=O)c2ccc(OC)cc2C)C1 (centres undefined)	·	2.51µM*	·
O=C1S/C(=C/c2ccc(N3CCOCC3)o2)C(=O)N1Cc1c(F)cccc1Cl	-27.5	0.126µM*	-18.7%
O=C(NCc1ccco1)C1CC2CCC1C2 (centres undefined)	-9.7	-4.5%	15.8µM*
O=C(Cc1cn(Cc2cccc(Cl)c2)c2ccccc12)N1CCCCCC1	40.8	-8.2%	-12.1%
CCCOc1ccc(OCCSc2ncccn2)cc1	?	2.4%	14.1µM*
Clc1ccc(-c2c(C3=NCCCN3)nnn2-c2ccc(Cl)cc2)cc1	·	9.9%	·
Cc1ccc(NS(C)(=O)=O)c(C(=O)c2ccccc2)c1	-10.3	-3.0%	-10.5%
COc1ccc(-c2c(C#N)c(N)nc3c2c(=O)n(C)c(=O)n3C)cc1	?	?	-26.7%
CC(=O)Oc1cc(OC(C)=O)c2c(C)cc(=O)oc2c1	?	?	-21.4%
O=C(N/N=C/C=C/c1ccccc1[N+](=O)[O-])c1cc(-c2ccccc2)n[nH]1	-21.8	?	25.1µM*
CCCOc1ccc(N2C(=O)CC(N3CCN(c4ccccc4F)CC3)C2=O)cc1 (centres undefined)	21.1	?	-4.9%
O=S(=O)(c1ccccc1)c1ncc(C(F)(F)F)cc1Cl	·	10µM*	·
O=C(c1csc2ccccc12)N1CCCCCC1	3.0	-0.3%	0.0126µM*
N#Cc1c(NC(=O)CCCC(=O)O)sc2c1CCCCC2	10.0	?	-22.3%
SMILES	PNC inhibitor	ALDH1A1 inh	HPGD inh
Cc1cc(SCC(=O)NCCC2=CCCCC2)nc2ccccc12	3.9	33.5%	25.1µM*
O=C(Cc1n[nH]c(=O)c2ccccc12)Nc1ccc(-c2nnc3n2CCCCC3)cc1	45.1	15.8µM*	10µM*
COc1cc(NC(=O)c2ccc(F)cc2)c(OC)cc1NC(=O)CN1CCOCC1	·	0.1%	·
CCc1ccccc1NC(=O)c1ccc(-n2c(C)ccc2C)cc1	?	-8.4%	15.8µM*
O=Cc1ccccc1-n1cncn1	·	1.5%	·
O=C(Nc1ccccc1)NC1(C(=O)NCCCN2CCOCC2)CCCCC1	-3.4	9.3%	-1.5%
Cc1ccc(CNS(=O)(=O)c2ccc(C(C)(C)C)cc2)n1C	37.6	8.91µM*	-11.0%
Cc1cc(N2CCN(c3ccccc3)CC2)nc(-n2nc(C)cc2C)n1	-1.4	-5.0%	-7.3%
COc1ccc(Cl)cc1NC(=O)CCNC(=O)OCc1ccccc1	·	3.9%	·
COc1ccc(C2C(=O)N(C3CCCCC3)CC(=O)N2CC2COc3ccccc3O2)cc1 (centres undefined)	19.7	-14.9%	-10.0%
Cc1ccc(SCCC(=O)N2CCC(C)CC2)cc1	22.0	?	7.94µM*
COc1ccc(C2C(C(C)=O)=C(O)C(=O)N2CCN(C)C)cc1OC (centres undefined)	40.0	-0.6%	-3.0%
N#C/C(=C\Nc1ccc2c(c1)OCCO2)c1nc(-c2ccccc2)cs1	2.3	5.8%	-4.7%
CCOC(=O)C1CCN(S(=O)(=O)c2ccc(C)c(C)c2)CC1	·	6.0%	·
c1ccc(Cn2nnc(-c3ccccc3)n2)cc1	-100.0*	10.5%	-19.1%
COc1ccc(C(=O)N2CCc3ccccc32)cc1	-19.0	4.2%	-16.9%
C=CCOc1ccccc1/C=N/O	8.7	4.5%	15.8µM*
O=C(CNC1CCCCC1)N1CCc2ccccc2C1	1.5	11.2µM*	-11.2%
CC1CCCN(C(c2ccccc2)c2sc3ncnn3c2O)C1 (centres undefined)	·	-0.7%	·
Nc1nonc1-c1nc2ccccc2n1CC(=O)N/N=C\c1ccc(-c2ccc(Cl)cc2)o1	-12.8	?	?
O=C1CCCCC1c1cccc2ccccc12 (centres undefined)	-10.8	10.4%	0.4%
CCOCCCNC(=O)c1ccc2c(c1)N=C(CC)c1cc(Br)ccc1S2	·	9.3%	·
O=C1OCC(c2ccccc2)=C1c1ccc(S(=O)(=O)N2CCOCC2)s1	23.3	20µM*	?
COc1ccc2ccc3c(c2c1)N=C[C@]1(O3)N(C)c2ccccc2C1(C)C	100.1	?	31.6µM*
CC(=O)N=C(N)Sc1nc2ccccc2[nH]1	-100.0*	-2.9%	-17.1%
SMILES	PNC inhibitor	ALDH1A1 inh	HPGD inh
COC(=O)[C@H](Cc1ccccc1)NC(=O)NCc1cccs1	-21.4	-1.5%	-6.9%
CCc1ccc(NC(=O)C2CC=CCC2C(=O)O)cc1 (centres undefined)	1.1	?	-13.3%
Cc1ccc(C2(CCNS(=O)(=O)c3ccc(C)cc3)CCOC(C(C)C)C2)cc1 (centres undefined)	-14.0	?	-7.4%
Cc1c(NC(=S)N/N=C/C=C/c2ccc([N+](=O)[O-])cc2)c(=O)n(-c2ccccc2)n1C	-109.0*	-10.7%	-13.8%
CSc1nnc(NC(=O)c2cc3ccccc3oc2=O)s1	40.7	10.0%	-9.7%
O=C(COc1cccc(Cl)c1)NNC(=S)Nc1ccccc1	-21.2	14.9%	-17.3%
C=CCN=C(NC#N)SCc1ccccc1Cl	15.9	?	·
Nc1nc(SCC(=O)Nc2ncc(C(F)(F)F)cc2Cl)n[nH]1	·	-0.8%	·
COc1ccc(C(=O)N2CCC3(CC2)CN(c2ccc(-c4ccccc4)cc2)C3)cc1	·	0.5%	-4.3%
COc1ccc(Br)cc1CN(C)CC(=O)Nc1c(Cl)cccc1Cl	?	14.0%	15.8µM*
C/C(=N\NC(=O)COc1ccc(C(C)(C)C)cc1)c1cc2ccccc2o1	69.0	-8.9%	?
Cc1ccc(S(=O)(=O)Nc2ccccc2-c2ccccc2NS(=O)(=O)c2ccc(C)cc2)cc1	?	-5.5%	-15.0%
O=C(C[n+]1ccccc1)Nc1ccccc1Br	·	1.78µM*	·
CCOC(=O)N1CCN(S(=O)(=O)c2cc([N+](=O)[O-])ccc2C)CC1	·	-6.2%	·
O=C(CSc1ccc(Cl)cc1)NCC1CCCO1 (centres undefined)	24.1	5.1%	?
CCOc1ccccc1NC(=O)CN(C)S(=O)(=O)c1cnc[nH]1	·	3.8%	·
CSc1ccc(/C=C(\C(=O)O)c2ccc(S(=O)(=O)N3CCCCC3)s2)cc1	15.3	-13.9%	15.6%
NC(=O)COC(=O)c1ccccc1SCC(=O)NC1CCCCCC1	·	28.2µM*	·
Cc1ccc(NC(=S)c2nc3ccccc3[nH]2)cc1	18.8	8.0%	-12.5%
CCCCn1c(SCC(=O)N2c3ccccc3Sc3ccccc32)nc2c1c(=O)n(C)c(=O)n2C	389.1	?	-18.9%
Cc1ccccc1OCC(=O)NC(=S)Nc1ccc(N2CCOCC2)c(Cl)c1	-18.8	?	-25.6%
CCOC(=O)Cc1csc(NC(=O)COc2ccc(N(C)S(=O)(=O)c3cccs3)cc2)n1	-25.8	?	-7.4%
